According to PubChem BioAssay AID1259374 (The Scripps Research Institute Molecular Screening Center, 2018):
Out of some 650,000 compounds screened, about 5,900 (0.91%) were called active. Rule as the data show it: active = inhibition above about 50%; inactive = the rest. This excerpt belongs to a sample that is enriched for actives.

Biological target: Microphthalmia-associated transcription factor (Homo sapiens) (UniProt O75030)
Experiment: MITF inhibitors, primary screen, biochemical, AlphaScreen, human (AID 1259374);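 also: 0% = vehicle wells with protein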
Conditions: AlphaScreen MITF homodimerization, bead proximity signal; at 2.6 µM; stronger effect = higher value

Sequence of Microphthalmia-associated transcription factor (Homo sapiens) (O75030 whole entry, looked up): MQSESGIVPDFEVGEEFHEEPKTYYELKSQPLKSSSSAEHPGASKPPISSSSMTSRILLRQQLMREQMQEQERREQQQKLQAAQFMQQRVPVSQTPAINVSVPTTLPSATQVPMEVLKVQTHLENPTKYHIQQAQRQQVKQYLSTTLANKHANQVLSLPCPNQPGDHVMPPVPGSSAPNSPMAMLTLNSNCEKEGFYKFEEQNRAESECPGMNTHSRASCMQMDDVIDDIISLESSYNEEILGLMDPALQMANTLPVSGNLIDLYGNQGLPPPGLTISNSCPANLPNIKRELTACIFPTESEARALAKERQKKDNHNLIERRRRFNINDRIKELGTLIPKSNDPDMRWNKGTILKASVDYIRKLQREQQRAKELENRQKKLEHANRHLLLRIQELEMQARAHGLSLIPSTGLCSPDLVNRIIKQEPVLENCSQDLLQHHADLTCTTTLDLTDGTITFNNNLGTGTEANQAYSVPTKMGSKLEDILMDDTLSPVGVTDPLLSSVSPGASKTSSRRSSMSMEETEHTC

| SMILES | inhibition |
| --- | --- |
| CCC(C)Oc1cccc(OCCN2CCN(C)CC2)c1 (stereo unspecified) | -22.9% (inactive) |
| COC(=O)c1ccccc1NC(=O)CC1Nc2cc(C)c(C)cc2NC1=O (stereo unspecified) | 6.95% (inactive) |
| CC(=O)Nc1cc(C(=O)NCCN2CCOCC2)cc(-n2ncc3cc(Nc4c(Cl)cccc4Cl)ccc32)c1 | -3% (inactive) |
| CN1CC(CO)O/C1=C(C#N)\C=C1\Nc2ccccc2C1=O (stereo unspecified) | 21.7% (inactive) |
| COc1ccc(C(=O)COC(=O)c2c3c(nc4ccccc24)CCCC3)cc1OC | 0.37% (inactive) |
| Cc1cc(S(=O)(=O)NCc2ccc3c(c2)OCO3)ccc1-n1cnnn1 | 11.8% (inactive) |
| CCN(CC)S(=O)(=O)c1ccc(C(=O)NCCO)cc1 | -0.2% (inactive) |
| CN1C(=O)c2ccc(NC(=O)c3c(F)cccc3F)cc2C1=O | 4.14% (inactive) |
| CCOC(=O)C1=C(O)/C(=C\c2cccc(Cl)c2)N=C1C | -3.89% (inactive) |
| O=C1NC(=O)N(c2ccccc2F)C(=O)/C1=C\c1ccco1 | 40% (inactive) |
| CCN1C(=O)C(C)(C)COc2ccc(NC(=O)COc3ccc4ccccc4c3)cc21 | 8.12% (inactive) |
| O=C(CCCn1c(SCC(=O)c2ccc(Cl)c(Cl)c2)nc2ccsc2c1=O)NCCc1ccccc1 | 2.74% (inactive) |
| Cc1ccc(N(C(=O)C(C)Oc2ccccc2)C2C=CS(=O)(=O)C2)cc1 (stereo unspecified) | -4% (inactive) |
| Cc1nc(NC(=O)c2ccoc2C)sc1C | 1.06% (inactive) |
| Cc1ccc(OCCCCNC(C)(C)C)cc1C | 1.35% (inactive) |
| COC(=O)c1ccc(C2Nc3c(C(=O)OC)cccc3C3C=CCC32)cc1 (stereo unspecified) | 4.19% (inactive) |
| CNC(=O)/C(C#N)=C/c1cn(CC(=O)NCCOC)c2ccccc12 | 5.66% (inactive) |
| CCOC(=O)N1CCN(c2cc(NCCO)c3c4c(onc24)-c2ccccc2C3=O)CC1 | 15.8% (inactive) |
| CCOc1ccccc1N(CC(=O)NC(C)(C)CC)C(=O)CCC(=O)Nc1nccs1 | -1.1% (inactive) |
| c1ccc(-c2ccc(OCCCNCCN3CCOCC3)cc2)cc1 | -7.58% (inactive) |
| CC1CN(CCOc2ccc(Cl)c3ccccc23)CC(C)O1 (stereo unspecified) | 27.1% (inactive) |
| COc1cc(Nc2nc(-c3ccc(OC)c(OC)c3)nc3ccccc23)cc(OC)c1 | -23% (inactive) |
| O=C(O)CCC(C(=O)O)N1C(=O)/C(=C\c2ccco2)SC1=S (stereo unspecified) | 62.6% (active) |
| CCOC(=O)N1CCC(N(CCN(C)C)C(=S)Nc2cccc(F)c2)CC1 | -2.5% (inactive) |

| SMILES | inhibition |
| --- | --- |
| N#Cc1ccc(NC(=O)c2ccccc2C(=O)O)cc1 | 4.7% (inactive) |
| O=c1c2ccccc2[nH]c(=S)n1NS(=O)(=O)c1ccccc1 | 0.19% (inactive) |
| OCC1CCN(C2CCCN(Cc3cccc(-c4ccco4)c3)C2)CC1 (stereo unspecified) | 3.07% (inactive) |
| COc1ccc(Br)cc1CN1CCN(CCOCCO)CC1 | 66.6% (active) |
| CCOc1ccc(CN2CCN(Cc3cc(OC)ccc3O)CC2)cc1 | 20.6% (inactive) |
| CC(C)C(Nc1nc(N2CCC[C@H]2C(=O)O)ccc1[N+](=O)[O-])C(=O)O (stereo partly specified) | 4.19% (inactive) |
| CC(C)C(c1nnnn1C(C)C)N1CCN(c2ccccc2F)CC1 (stereo unspecified) | 7.59% (inactive) |
| O=c1c2sc(=S)n(CCc3ccccc3)c2[nH]c(=S)n1Cc1ccco1 | -11.5% (inactive) |
| Cc1ccn2cc(-c3ccc(NS(=O)(=O)c4ccc(I)cc4)cc3)nc2n1 | -8% (inactive) |
| OCCN1CCN(C(c2ccc(F)cc2)c2ccc3cccnc3c2O)CC1 (stereo unspecified) | 50.6% (active) |
| C/C(N)=C(/C#N)C(=O)COC(=O)c1c2c(nc3ccccc13)/C(=C/c1ccco1)CC2 | 81.7% (active) |
| Clc1ccc(CN2CCN(CC3CC=CCC3)CC2)cc1 (stereo unspecified) | 78.5% (active) |
| Cc1nc(N2CCCCC2C)c2c(C)c(C(=O)NC3CCCCC3)sc2n1 (stereo unspecified) | 9.14% (inactive) |
| Cc1nccn1CCNC(=O)Cn1nnnc1CN1CCCCCC1 | 0.85% (inactive) |
| CN(C(=O)c1ccccc1)c1cccc(N)c1 | -4.8% (inactive) |
| c1ccc(CNc2cc(N3CCc4ccccc4C3)ncn2)cc1 | -8.87% (inactive) |
| CN(C)c1cccc(Nc2nccc(Nc3ccccc3)n2)c1 | -2.6% (inactive) |
| Cc1nc2sccn2c1CN1CCC(C2(Cc3ccccc3)NC(=O)NC2=O)CC1 (stereo unspecified) | -18.4% (inactive) |
| CCc1ccc(NS(=O)(=O)c2ccc3c(c2)CCN3C(=O)C2CC2)cc1 | 2.16% (inactive) |
| O=C(Nc1cccs1)N1CCC(Cn2c(COc3ccccc3)nc3ccccc32)CC1 | 12.3% (inactive) |
| CCOc1ccc(Nc2n[nH]c(C)c2[N+](=O)[O-])cc1 | -3.22% (inactive) |
| COc1cccc(CN2CCN(CCOCCO)CC2)c1OC | -6.67% (inactive) |
| Cc1cccc(OCc2nc(C#N)c(NCCCN(C)C)o2)c1 | -13.4% (inactive) |
| CCN(Cc1ccccc1)C(=O)c1cc2c(=O)n3cccc(C)c3nc2n1C | -25.5% (inactive) |

| SMILES | inhibition |
| --- | --- |
| CCOc1cc(C2C3=C(CCCC3=O)N(CC)C3=C2C(=O)CCC3)cc(Cl)c1O | 3.45% (inactive) |
| CC1CCC2C(=O)N(C(CC(=O)O)c3ccco3)C(=O)C2C1 (stereo unspecified) | 32.9% (inactive) |
| Clc1cc(Cl)c(OCCOc2ccccc2)c(/C=N/n2cnnc2)c1 | -17.6% (inactive) |
| O=C(Nc1ccc(F)cc1F)c1cc([N+](=O)[O-])ccc1Cl | -3.07% (inactive) |
| COc1ccc(/C=C2/C(=O)NC(=O)N(c3ccccc3C)C2=O)cc1OC | 1.35% (inactive) |
| Cc1c(Cl)cccc1NC(=O)c1cc(S(=O)(=O)N2CCC(C)CC2)ccc1F | 1.77% (inactive) |
| O=Cc1ccc(OCc2ccc([N+](=O)[O-])cc2)c(I)c1 | 9.55% (inactive) |
| O=C(NCc1ccc(Cl)cc1)C1CCN(c2nnnn2-c2ccccc2)CC1 | 5.24% (inactive) |
| CC1CCN(C(=O)CSc2nc3c(c(=O)n2CCc2ccccc2)SCC3)CC1 | -10.8% (inactive) |
| C/C(=N\NC(=O)C(O)c1ccccc1)c1ccc2c(c1)CCCC2 (stereo unspecified) | -5.38% (inactive) |
| COc1ccc(OC)c(CN2CCc3nnc(C4CCCO4)n3CC2)c1 (stereo unspecified) | 0.68% (inactive) |
| O=S(=O)(c1ccc(Br)cc1Cl)N1CCN(CCc2ccncc2)CC1 | 75.3% (active) |
| CCN(CC)C(=O)C1CCCN(Cc2cccc(Cl)c2)C1 (stereo unspecified) | 55.2% (active) |
| COc1ccc(Cn2c(CCC(=O)Nc3cccc(SC)c3)nc3cccnc32)cc1 | -3.6% (inactive) |
| c1ccc(CCCCNc2nccc(Nc3ccncn3)n2)cc1 | 61.3% (active) |
| COCc1nc2ccccc2n1CCc1noc(-c2ccco2)n1 | 82% (active) |
| CCNc1cc(NCCO)c2noc3c2c1C(=O)c1ccccc1-3 | 27.5% (inactive) |
| O=C(NC1CSC/C1=N\Nc1cc([N+](=O)[O-])cc([N+](=O)[O-])c1)c1ccccc1 (stereo unspecified) | 18% (inactive) |
| C#CC(C)(C)OC(=O)C1C2C=CC(C2)C1C(=O)O (stereo unspecified) | 21.6% (inactive) |
| CN1CCN(CC(O)COc2ccc3ccccc3c2)CC1 (stereo unspecified) | 18.6% (inactive) |
| COc1ccc(Cn2nnc(C(=O)Nc3cccc(Cl)c3)c2N)cc1 | 61.4% (active) |
| CC1CN(C(=O)COC(=O)c2cc(O)c(O)c(O)c2)CC(C)O1 (stereo unspecified) | 54.2% (active) |
| COc1cccc(CN2CCN(CCCc3ccccc3)CC2CCO)c1 (stereo unspecified) | 69% (active) |
| CC(=O)Nc1cccc(NC(=O)Cn2cnc3c(nnn3Cc3ccccc3F)c2=O)c1 | 11.8% (inactive) |

| SMILES | inhibition |
| --- | --- |
| Cc1ccc(S(=O)(=O)N(CCC(=O)NCC2CCCO2)Cc2c(Cl)cccc2Cl)cc1 (stereo unspecified) | -0.49% (inactive) |
| CCc1nc2sc(C(c3ccc(F)cc3)N3CCCC3)c(O)n2n1 (stereo unspecified) | -1.32% (inactive) |
| COc1ccc(OCCSc2nnc3nc(C)cc(C)n23)cc1 | 7.82% (inactive) |
| Oc1ccc(/C=N/Nc2ccccc2Cl)c(O)c1O | 56.2% (active) |
| CCOc1cccc(CN2CCCCC2)c1O | 12.8% (inactive) |
| COc1ccc(CN2CCN(C(=O)c3ccc(F)cc3)CC2)cc1OC | 6.68% (inactive) |
| COC(=O)c1ccc(C2C(C(=O)OCCOc3ccccc3)=C(C)NC3=C2C(=O)CCC3)cc1 (stereo unspecified) | 0.05% (inactive) |
| CCN(CCN(C)C)Cc1c(Cl)cccc1Cl | 56.6% (active) |
| CCC(C)NCC(=O)Nc1cccc(C)c1C (stereo unspecified) | -0.21% (inactive) |
| Cc1ccccc1CN1CCC(N2CCCCC2)CC1 | 32.6% (inactive) |
| CCOC(=O)C1=C(C)N=C2SCC(=O)N2C1c1cc(OC)c(OC)c(OC)c1 (stereo unspecified) | 15.1% (inactive) |
| Cc1cc(NC(=O)CCC(=O)N(CC(=O)NC2CCCC2)c2ccc(F)cc2)no1 | -6.06% (inactive) |
| O=C(Nc1ccc(C(=O)O)c(C(=O)O)c1)c1cccc(N2C(=O)c3ccc([N+](=O)[O-])cc3C2=O)c1 (tested in a mixture with another compound) | 11.7% (inactive) |
| CCc1cccc(OCCOCCn2ccnc2)c1 | 65.1% (active) |
| Fc1ccc(CN2CCN(C3CCCC3)CC2)cc1 | 57.1% (active) |
| CC(C)CC(=O)N1CCc2ccccc21 | 5.19% (inactive) |
| Cc1c(C(=O)Nc2cccc(C(F)(F)F)c2)sc2ncn(C)c(=O)c12 | -1.25% (inactive) |
| CSc1nnc(SCc2nc3sc(C(=O)O)c(C)c3c(=O)[nH]2)s1 | 55.8% (active) |
| Nc1cccc(-c2ccc(C(=O)Nc3ccc(N4CCOCC4)cc3)s2)c1 | 13.4% (inactive) |
| CCOc1ccc(Cl)cc1/C=C1/SC(=S)N(CCC(=O)O)C1=O | -26.2% (inactive) |
| O=C(O)C1C2C=CC(O2)C1C(=O)Nc1nccs1 (stereo unspecified) | 81.7% (active) |
| COc1ccc(C(=O)N/N=C/c2c(O)ccc3ccccc23)cc1 | 16.9% (inactive) |
| Cc1nc2ccccn2c1/C(O)=C1\C(=O)C(=O)N(Cc2ccccc2)C1c1cccnc1 (stereo unspecified) | 66.2% (active) |
| O=c1cc(Cc2n[nH]c(=S)n2-c2ccc(F)cc2)[nH]c(=O)[nH]1 | 8.67% (inactive) |
